Drawing on the supplement of paper PMC12494721, this text covers growth for 39 molecules.

Each structure is given as a SMILES string. Counter-ions that a name gives are not always drawn.

The first experiment concerns Clostridium sporogenes DSM 1664. Kind of experiment: growth (OD595) fold change vs plate DMSO controls (fold change (ratio)); higher = more growth. As to conditions: incubation time: 27 h, anaerobic, 37 °C. The method in brief: (§1)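 The reported measure is growth: the fold change against the median of DMSO controls on the plate. Absorbance at 595 nm from anaerobic 96-well mGAM cultures grown for 27 h at 37 °C was blank-subtracted, corrected for background with 20 µM compound solutions in water, and converted to OD with a calibration factor of 5. Fold changes above 1.5 appear as NA, and values are the mean of 2 biological replicates.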
With `Nc1nc(CC(=O)Nc2ccc(CCNC[C@H](O)c3ccccc3)cc2)cs1` [Mirabegron] (20 µM), the growth amounted to 1.09.
Same read-out and setting: the same measure for `NS(=O)(=O)c1cc2c(cc1Cl)NC(CC1CCCC1)NS2(=O)=O` (centres undefined) [Cyclopenthiazide] (20 µM): 1.33.
In the case of `Cc1cc(/C=C/c2ccc3cc(N(C)C)ccc3[n+]2C)c(C)n1-c1ccccc1` [Pyrvinium pamoate] (20 µM), the growth is 1.21.
Turning to `CN1CCC(=C2c3ccccc3C=Cc3ccccc32)CC1` [Cyproheptadine hydrochloride] (20 µM), the growth is 0.683.
On the same count and under the same terms, the same measure for `Cc1ccccc1OCC(O)CO` (centres undefined) [Mephenesin] (20 µM): 0.974.

The test system of the next experiment is Escherichia coli IAI1. The experiment is described as above. As to conditions: incubation time: 27 h, anaerobic, 37 °C. The method in brief: as §1
As to `O=C(O)c1cc(-c2ccc(F)cc2F)ccc1O` [Diflunisal] (20 µM), the growth worked out at 0.978.
On the same count and under the same terms, in the case of `Fc1ccc([C@@H]2CCNC[C@H]2COc2ccc3c(c2)OCO3)cc1` [Paroxetine hydrochloride] (20 µM) it was 1.06.
For the molecule `CCN(CC)CCOC(=O)C1(C2CCCCC2)CCCCC1` [Dicyclomine hydrochloride] (20 µM), the growth is 0.966.
On the same count and under the same terms, the same measure for `CN1[C@@H]2CC[C@H]1C[C@@H](OC(=O)c1c[nH]c3ccccc13)C2` [Tropisetron hydrochloride] (20 µM): 1; for `NC(=O)N1c2ccccc2CC(=O)c2ccccc21` [Oxcarbazepine] (20 µM): 1.01; for `N=C(NCCCCCCNC(=N)NC(=N)Nc1ccc(Cl)cc1)NC(=N)Nc1ccc(Cl)cc1` [Chlorhexidine] (20 µM): 0.885.
Same read-out and setting: in the case of `CC(=O)Nc1ccccc1` [Acetanilide] (20 µM) it was 0.998.
Same read-out and setting: in the case of `Nc1nc(N)nc(-c2cc(Cl)ccc2Cl)n1` [Irsogladine maleate] (20 µM) it was 1.02.
`Cc1ccsc1C(=CCCN1CCC[C@@H](C(=O)O)C1)c1sccc1C` [Tiagabine hydrochloride] (20 µM): the growth stood at 0.984.
Still for that read-out and setting: in the case of `CC(C)NCC(O)c1ccc(O)c(O)c1` (single isomer, unassigned; (-)) [(-) Isoproterenol hydrochloride] (20 µM) it was 0.976; in that of `CN(C)CCN(Cc1ccccc1)c1ccccn1` [Tripelennamine hydrochloride] (20 µM), 0.99.
Take `C[C@H](NCc1ccc(OCc2cccc(F)c2)cc1)C(N)=O` [Safinamide] (20 µM): the growth was determined as 0.992.
Same read-out and setting: the same measure for `Cc1cc(NS(=O)(=O)c2ccc(N)cc2)nc(C)n1` [Sulfisomidine] (20 µM): 1.07; for `O=C(O)Cc1ccccc1Nc1c(Cl)cccc1Cl` [Diclofenac sodium] (20 µM): 0.984.
Turning to `CN1CCCN=C1/C=C/c1cccs1` [Pyrantel tartrate] (20 µM), the growth stood at 1.04.
Still for that read-out and setting: the same measure for `CN(C(=O)C(Cl)Cl)c1ccc(OC(=O)c2ccco2)cc1` [Diloxanide furoate] (20 µM): 0.998; for `O=C(Oc1ccccc1)c1ccccc1O` [Phenyl salicylate] (20 µM): 0.961; for `CCCCC(C)(O)C/C=C/[C@H]1[C@H](O)CC(=O)[C@@H]1CCCCCCC(=O)OC` (mixture of isomers) [Misoprostol] (20 µM): 0.994.
For the molecule `Cc1cc(C(C)(C)C)c(O)c(C)c1CC1=NCCN1` [Oxymetazoline hydrochloride] (20 µM), the growth is 1.02.
Still for that read-out and setting: in the case of `CCN(CC)CCc1nc(-c2ccccc2)no1` [Oxolamine citrate salt] (20 µM) it was 0.976; in that of `COc1ccc2c(c1)c(CC(=O)OCC(=O)O)c(C)n2C(=O)c1ccc(Cl)cc1` [Acemetacin] (20 µM), 1.03.
Take `Cn1cnc([N+](=O)[O-])c1Sc1ncnc2[nH]cnc12` [Azathioprine] (20 µM): the growth is 1.03.
Regarding `CCOC(=O)c1ccc(N)cc1` [Benzocaine] (20 µM), the growth turned out to be 1.03.
Take `COC1=C(OC)C(=O)C(CCCCCCCCCCO)=C(C)C1=O` [Idebenone] (20 µM): the growth is 1.
On the same count and under the same terms, the same measure for `CC(=O)NCCCS(=O)(=O)O` [Acamprosate calcium] (20 µM): 0.999; for `CC(C)NCC(O)COc1cccc2[nH]c3ccccc3c12` (centres undefined) [Carazolol] (20 µM): 1; for `CC(C(=O)O)c1ccc(N2Cc3ccccc3C2=O)cc1` (centres undefined) [Indoprofen] (20 µM): 0.99.
Consider `CC1(C)S[C@@H]2[C@H](NC(=O)[C@H](N)c3ccccc3)C(=O)N2[C@H]1C(=O)O` [Ampicillin trihydrate] (20 µM), for which the growth came out at 0.431.
Still for that read-out and setting: in the case of `CCN1CCCC1CNC(=O)c1cc(S(=O)(=O)CC)c(N)cc1OC` (centres undefined) [Amisulpride] (20 µM) it was 0.998; in that of `COC(=O)Nc1nc2cc(C(=O)c3ccc(F)cc3)ccc2[nH]1` [Flubendazol] (20 µM), 1.04; in that of `CCOc1nc2cccc(C(=O)OCc3oc(=O)oc3C)c2n1Cc1ccc(-c2ccccc2-c2noc(=O)[nH]2)cc1` [Azilsartan medoxomil] (20 µM), 1.
The same measure, in the same setting: in the case of `COc1cc(C(=O)N2CCOCC2)cc(OC)c1OC` [Trimetozine] (20 µM) it was 0.972; in that of `CC(C)NC[C@@H](O)COc1ccc(CC(N)=O)cc1` [(R,+) Atenolol] (20 µM), 1.01.
In the case of `O=C(O)Cc1sc(-c2ccccc2)nc1-c1ccc(Cl)cc1` [Fentiazac] (20 µM), the growth was 1.06.
With `Nc1nc(CC(=O)Nc2ccc(CCNC[C@H](O)c3ccccc3)cc2)cs1` [Mirabegron] (20 µM), the growth turned out to be 1.01.
On the same count and under the same terms, the same measure for `NS(=O)(=O)c1cc2c(cc1Cl)NC(CC1CCCC1)NS2(=O)=O` (centres undefined) [Cyclopenthiazide] (20 µM): 1.03.
In the case of `Cc1cc(/C=C/c2ccc3cc(N(C)C)ccc3[n+]2C)c(C)n1-c1ccccc1` [Pyrvinium pamoate] (20 µM), the growth was 1.12.
The same measure, in the same setting: in the case of `CN1CCC(=C2c3ccccc3C=Cc3ccccc32)CC1` [Cyproheptadine hydrochloride] (20 µM) it was 1.01; in that of `Cc1ccccc1OCC(O)CO` (centres undefined) [Mephenesin] (20 µM), 1.12.
